# PubChem BioAssay (EPA / NIEHS)
# Inconclusive results are not listed. Activity calls are given as the source filed them. How the source made its calls: active means hit-call score of the fitted dose curve at least 0.9, where 1 is the maximum; inconclusive means response in the unintended direction; inactive means score below 0.9.
# Key:
# [1] = biological target: human Elastase, ELANE (gene 1991) (UniProt P08246); assay: NVS_ENZ_hElastase: NovaScreen (NVS) Enzymatic Assay for human Elastase (AID 2283153)
# Procedure, shortened: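 Cell-free elastase from human neutrophils, 1.5 h after dosing, activity read by absorbance. Primary screen in duplicate at 25 uM; hits (e.g., 30% inhibition) rerun in singleton concentration-response up to 50 uM, fitted versus DMSO.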
# [2] = biological target: human Esterase Plasma (ES), BCHE (gene 590) (UniProt P06276); assay: NVS_ENZ_hES: NovaScreen (NVS) Enzymatic Assay for human Esterase Plasma (ES) (AID 2283157)
# Procedure, shortened: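 Chemicals were added to plasma-extracted human enzyme in a cell-free format, and activity was read colorimetrically after 0.25 hour. Activity loss was referenced to DMSO; concentration-response top dose was 50 uM.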
# [3] = biological target: human Ephrin type-A Receptor 1 (EphA1), EPHA1 (gene 2041) (UniProt P21709); assay: NVS_ENZ_hEphA1: NovaScreen (NVS) Enzymatic Assay for human Ephrin type-A Receptor 1 (EphA1) (AID 2283158);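 further: activity is signal loss versus DMSO meaning EphA1 kinase inhibition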
# Procedure, shortened: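 Biochemical kinase assay run cell-free; 1 h incubation; readout is fluorescence with mobility-shift separation of product. Concentration-response up to 50 uM for actives from a 25 uM screen.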
# [4] = biological target: human Dual Specificity Protein Phosphatase 3 (DUSP3), DUSP3 (gene 1845) (UniProt P51452); assay: NVS_ENZ_hDUSP3: NovaScreen (NVS) Enzymatic Assay for human Dual Specificity Protein Phosphatase 3 (DUSP3) (AID 2283152);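 further: phosphatase activity of recombinant human DUSP3 on a fluorogenic substrate without cells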
# Procedure, shortened: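 Cell-free assay with recombinant human DUSP3 and fluorogenic substrate, read by fluorescence intensity. Primary screen ran duplicate at 25 uM; actives followed up in concentration series; loss of signal versus DMSO scored.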
# [5] = biological target: human Janus Kinase 2 (Jak2), JAK2 (gene 3717) (UniProt O60674); assay: NVS_ENZ_hJak2: NovaScreen (NVS) Enzymatic Assay for human Janus Kinase 2 (Jak2) (AID 2283169)
# Procedure, shortened: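 Cell-free recombinant human JAK2 enzyme activity assay, fluorescence/electrophoretic mobility shift read 1 h after dosing. Screened in duplicate at 25 uM, then concentration-response up to 50 uM; activity as signal loss relative to DMSO.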
# [6] = biological target: Histone deacetylase 3 (Homo sapiens) (UniProt O15379); assay: NVS_ENZ_hHDAC3: NovaScreen (NVS) Enzymatic Assay for human Histone Deacetylase 3 (HDAC3) (AID 2283163)
# Procedure, shortened: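 Recombinant human HDAC3 with fluorescent substrate, 1 h after dosing; product separated from substrate by electrophoretic mobility shift and read by fluorescence. Primary screen at 25 uM in duplicate; actives (e.g. ≥30% inhibition) retested in concentration-response up to 50 uM.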
# [7] = biological target: Glycogen synthase kinase-3 beta (Homo sapiens) (UniProt P49841); assay: NVS_ENZ_hGSK3b: NovaScreen (NVS) Enzymatic Assay for human Glycogen Synthase Kinase-3 beta (GSK3b) (AID 2283165)
# Procedure, shortened: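 Recombinant enzyme with specific fluorescent substrate, 1 h, product separated by electrophoretic mobility shift. Primary duplicate screen at 25 uM; actives (e.g. 30% inhibition) followed in singleton concentration-response to 50 uM. Signal loss fitted versus DMSO.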
# human Dual Specificity Protein Phosphatase 3 (DUSP3), DUSP3 (gene 1845), sequence (P51452 whole entry, looked up): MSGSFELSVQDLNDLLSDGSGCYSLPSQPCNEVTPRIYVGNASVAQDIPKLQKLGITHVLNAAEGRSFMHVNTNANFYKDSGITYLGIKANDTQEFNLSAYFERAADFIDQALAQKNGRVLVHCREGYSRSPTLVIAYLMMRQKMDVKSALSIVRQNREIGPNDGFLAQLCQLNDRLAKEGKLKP
# human Elastase, ELANE (gene 1991), sequence (P08246 whole entry, looked up): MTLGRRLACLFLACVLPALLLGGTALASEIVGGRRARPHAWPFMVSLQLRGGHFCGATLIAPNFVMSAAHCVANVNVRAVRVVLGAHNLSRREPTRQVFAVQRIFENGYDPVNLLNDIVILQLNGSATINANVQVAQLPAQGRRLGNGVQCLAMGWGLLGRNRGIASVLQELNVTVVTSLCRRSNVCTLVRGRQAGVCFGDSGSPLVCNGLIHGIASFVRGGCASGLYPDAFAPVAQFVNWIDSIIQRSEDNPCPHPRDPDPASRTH
# human Ephrin type-A Receptor 1 (EphA1), EPHA1 (gene 2041), sequence (P21709 whole entry, looked up): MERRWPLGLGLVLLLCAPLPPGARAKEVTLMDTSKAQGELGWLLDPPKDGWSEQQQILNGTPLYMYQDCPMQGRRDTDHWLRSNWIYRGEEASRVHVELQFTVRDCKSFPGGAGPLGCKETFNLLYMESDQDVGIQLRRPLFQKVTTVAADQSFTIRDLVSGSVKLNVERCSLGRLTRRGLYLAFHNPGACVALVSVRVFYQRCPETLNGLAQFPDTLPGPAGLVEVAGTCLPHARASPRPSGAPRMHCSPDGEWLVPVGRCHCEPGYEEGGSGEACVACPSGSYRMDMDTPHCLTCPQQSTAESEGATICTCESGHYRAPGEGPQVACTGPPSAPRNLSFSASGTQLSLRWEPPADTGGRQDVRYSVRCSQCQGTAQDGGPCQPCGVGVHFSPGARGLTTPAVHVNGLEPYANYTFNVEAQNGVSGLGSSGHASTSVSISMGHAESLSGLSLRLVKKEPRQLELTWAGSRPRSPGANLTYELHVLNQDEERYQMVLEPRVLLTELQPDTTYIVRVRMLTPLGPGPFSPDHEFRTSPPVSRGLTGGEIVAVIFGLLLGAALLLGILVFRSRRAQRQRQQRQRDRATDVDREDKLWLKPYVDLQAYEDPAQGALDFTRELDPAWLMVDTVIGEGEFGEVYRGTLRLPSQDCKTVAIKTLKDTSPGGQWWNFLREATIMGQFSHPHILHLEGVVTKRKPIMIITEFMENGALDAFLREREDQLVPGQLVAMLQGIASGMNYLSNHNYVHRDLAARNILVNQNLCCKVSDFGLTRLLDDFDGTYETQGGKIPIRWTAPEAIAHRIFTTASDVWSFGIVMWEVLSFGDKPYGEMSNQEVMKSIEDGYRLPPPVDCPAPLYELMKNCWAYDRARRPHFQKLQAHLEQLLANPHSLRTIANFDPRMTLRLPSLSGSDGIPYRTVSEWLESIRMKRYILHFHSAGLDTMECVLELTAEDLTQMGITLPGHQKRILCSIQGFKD
# human Esterase Plasma (ES), BCHE (gene 590), sequence (P06276 whole entry, looked up): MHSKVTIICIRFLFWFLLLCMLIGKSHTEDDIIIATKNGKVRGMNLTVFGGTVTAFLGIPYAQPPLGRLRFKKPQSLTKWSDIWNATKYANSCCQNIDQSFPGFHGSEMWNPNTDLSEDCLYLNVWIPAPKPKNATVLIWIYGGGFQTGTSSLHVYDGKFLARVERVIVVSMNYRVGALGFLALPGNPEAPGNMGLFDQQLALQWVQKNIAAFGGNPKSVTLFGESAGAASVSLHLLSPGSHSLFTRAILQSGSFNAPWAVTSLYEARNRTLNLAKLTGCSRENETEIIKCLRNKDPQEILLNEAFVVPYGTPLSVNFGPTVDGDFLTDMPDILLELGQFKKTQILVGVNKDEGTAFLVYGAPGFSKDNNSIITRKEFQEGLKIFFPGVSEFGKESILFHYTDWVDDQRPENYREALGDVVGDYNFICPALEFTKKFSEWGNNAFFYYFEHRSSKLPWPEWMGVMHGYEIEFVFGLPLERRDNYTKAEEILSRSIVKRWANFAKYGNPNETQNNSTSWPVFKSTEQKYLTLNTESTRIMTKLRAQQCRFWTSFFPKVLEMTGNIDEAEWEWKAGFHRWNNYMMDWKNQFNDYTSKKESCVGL
# Glycogen synthase kinase-3 beta (Homo sapiens), sequence (P49841 whole entry, looked up): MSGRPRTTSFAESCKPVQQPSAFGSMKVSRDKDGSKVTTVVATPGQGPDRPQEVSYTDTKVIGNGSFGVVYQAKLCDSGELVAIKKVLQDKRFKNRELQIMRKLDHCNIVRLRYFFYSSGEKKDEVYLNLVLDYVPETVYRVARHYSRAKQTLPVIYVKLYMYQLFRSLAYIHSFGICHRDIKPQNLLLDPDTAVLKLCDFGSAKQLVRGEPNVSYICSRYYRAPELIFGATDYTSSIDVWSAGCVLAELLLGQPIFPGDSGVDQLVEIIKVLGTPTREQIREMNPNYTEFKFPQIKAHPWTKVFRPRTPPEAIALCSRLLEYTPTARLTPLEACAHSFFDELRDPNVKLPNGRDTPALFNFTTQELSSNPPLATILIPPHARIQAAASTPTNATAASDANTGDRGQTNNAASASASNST
# Histone deacetylase 3 (Homo sapiens), sequence (O15379 whole entry, looked up): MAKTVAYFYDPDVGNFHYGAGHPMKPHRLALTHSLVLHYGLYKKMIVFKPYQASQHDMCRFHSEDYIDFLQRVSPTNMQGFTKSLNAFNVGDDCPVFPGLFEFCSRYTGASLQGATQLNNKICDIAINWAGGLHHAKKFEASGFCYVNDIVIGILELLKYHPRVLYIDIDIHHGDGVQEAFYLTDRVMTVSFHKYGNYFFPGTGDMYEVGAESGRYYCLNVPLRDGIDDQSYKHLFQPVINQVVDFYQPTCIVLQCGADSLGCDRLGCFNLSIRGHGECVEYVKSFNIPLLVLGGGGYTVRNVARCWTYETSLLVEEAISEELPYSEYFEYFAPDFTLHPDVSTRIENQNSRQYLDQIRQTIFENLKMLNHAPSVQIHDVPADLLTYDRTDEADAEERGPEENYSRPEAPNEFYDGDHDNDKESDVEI
# human Janus Kinase 2 (Jak2), JAK2 (gene 3717), sequence (O60674 whole entry, looked up): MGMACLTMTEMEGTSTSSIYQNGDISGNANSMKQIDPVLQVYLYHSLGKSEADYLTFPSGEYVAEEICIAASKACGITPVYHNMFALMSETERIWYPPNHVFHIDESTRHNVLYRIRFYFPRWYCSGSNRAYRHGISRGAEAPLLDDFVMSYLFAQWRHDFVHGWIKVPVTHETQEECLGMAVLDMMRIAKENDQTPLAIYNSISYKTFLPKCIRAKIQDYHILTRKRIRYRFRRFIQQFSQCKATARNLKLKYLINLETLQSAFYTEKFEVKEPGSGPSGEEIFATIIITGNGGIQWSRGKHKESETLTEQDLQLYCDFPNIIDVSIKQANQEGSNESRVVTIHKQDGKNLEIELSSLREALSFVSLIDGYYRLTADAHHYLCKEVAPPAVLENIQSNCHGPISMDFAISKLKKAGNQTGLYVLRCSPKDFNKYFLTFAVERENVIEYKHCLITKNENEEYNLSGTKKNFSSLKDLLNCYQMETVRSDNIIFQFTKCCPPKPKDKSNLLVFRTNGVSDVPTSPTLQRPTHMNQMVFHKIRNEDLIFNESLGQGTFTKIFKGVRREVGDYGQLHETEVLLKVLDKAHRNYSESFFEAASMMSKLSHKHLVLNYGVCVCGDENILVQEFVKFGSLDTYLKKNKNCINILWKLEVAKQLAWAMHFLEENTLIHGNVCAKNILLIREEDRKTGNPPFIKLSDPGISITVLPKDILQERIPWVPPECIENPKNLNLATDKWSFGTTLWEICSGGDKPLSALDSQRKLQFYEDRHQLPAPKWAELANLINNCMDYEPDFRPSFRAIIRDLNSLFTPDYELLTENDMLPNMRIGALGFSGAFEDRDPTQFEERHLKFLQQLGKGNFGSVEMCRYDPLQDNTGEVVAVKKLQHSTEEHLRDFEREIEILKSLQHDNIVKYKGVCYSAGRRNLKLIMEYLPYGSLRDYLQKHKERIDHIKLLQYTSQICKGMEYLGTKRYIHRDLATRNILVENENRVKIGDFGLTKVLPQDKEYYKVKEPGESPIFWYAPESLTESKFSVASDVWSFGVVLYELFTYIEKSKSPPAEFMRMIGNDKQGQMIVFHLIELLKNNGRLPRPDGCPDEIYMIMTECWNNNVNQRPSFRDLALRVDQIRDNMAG
compound,measurement,setting,value
Cc1cc(Cc2ccc(N)c(C)c2)ccc1N,outcome,[1],inactive
O=C(N[C@@H](c1ccccc1)[C@@H]1CCCCN1)c1cccc(C(F)(F)F)c1Cl,AC50,[2],20.8 µM (active)
CS(=O)(=O)c1ccc([C@@H](C[C@H]2CCC(=O)C2)C(=O)Nc2cnccn2)cc1Cl,outcome,[3],inactive
Cn1cnc2c1c(=O)[nH]c(=O)n2C,outcome,[2],inactive
CCC(C)N(C)C(=O)c1cc2ccccc2c(-c2ccccc2Cl)n1 (stereo not drawn),AC50,[2],9.91 µM (active)
CN(C)CCCN1c2ccccc2Sc2ccc(Cl)cc21,AC50,[4],10.7 µM (active)
same,AC50,[2],7.76 µM (active)
same,outcome,[3],inactive
CCCCCCCCCCCCCCOS(=O)(=O)O,AC50,[4],8.15 µM (active)
same,AC50,[1],25.4 µM (active)
Cc1cc(SC2=C(O)C[C@@](CCc3ccc(N)cc3)(C(C)C)OC2=O)c(C(C)(C)C)cc1CO,AC50,[2],7.01 µM (active)
same,outcome,[5],inactive
Cc1ccc(-c2cc(C(F)(F)F)nn2-c2ccc(S(N)(=O)=O)cc2)cc1,outcome,[2],inactive
O=C(NS(=O)(=O)/C=C/c1cccs1)c1ccc(F)cc1Br,outcome,[3],inactive
Cc1c(C)c2c(c(C)c1O)CCC(C)(COc1ccc(CC3SC(=O)NC3=O)cc1)O2 (stereo not drawn),outcome,[4],inactive
same,outcome,[2],inactive
CCCCCCCCCC[N+](C)(C)[O-],outcome,[3],inactive
O=C1c2c(O)cccc2Cc2cccc(O)c21,AC50,[1],4.55 µM (active)
same,outcome,[6],inactive
CSc1ccc(Oc2ccc(S(N)(=O)=O)cc2CN(C)C)cc1C,AC50,[2],0.108 µM (active)
CN(C)C(=O)NC1(c2ccccc2)CCN(CC[C@@]2(c3ccc(F)c(F)c3)CN(C(=O)c3ccccc3)CCO2)CC1,AC50,[2],19.1 µM (active)
CCc1cc(C2=C(C(=O)O)N(c3ccccc3C(F)(F)F)S(=O)(=O)c3ccccc32)cc2c1OCO2,AC50,[1],8.94 µM (active)
same,outcome,[7],inactive
